Drawing on PubChem BioAssay (NCI), this text covers growth for seven compounds.

The panel holds about 83,000 compounds, 20% with a hit somewhere; the sample as a whole holds those more often.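 96-well plates, one dose, 48 hours. Percent growth reported; active if below 10.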 Values without a mark were called inactive. Activity calls are given as the source filed them.

Holding throughout (assay): NCI-60 one-dose screen, 48 h (100 = growth as untreated, 0 = no growth, -100 = all killed)
Common to all, as to conditions: 10 µM unless noted

For test [1], the system named is NCI-H23 lung.
Test [2] relates to NCI-H226 lung.
The subject of test [3] is NCI-H322M lung.
For test [4], the system named is HOP-62 NSCLC.
Test [5] concerns NCI-H460 lung.
Test [6] concerns HOP-92 NSCLC.
For test [7], the system named is NCI-H522 lung.
Test [8] has as its system A549/ATCC NSCLC.
Test [9] concerns 786-0 renal.
Test [10] concerns COLO 205 colon.
The test system of test [11] is DU-145 prostate.
The subject of test [12] is K-562 leukemia.
The test system of test [13] is MALME-3M melanoma.
Test [14] deals with MDA-MB-231 breast.
Test [15] has as its system RXF 393 renal.
The subject of test [16] is SF-268 CNS.
Test [17] concerns SF-295 CNS.
Test [18] concerns SF-539 CNS.
Test [19] has as its system UACC-257 melanoma.
The test system of test [20] is M14 melanoma.

For `O=c1c2ccccc2sc2c(NCCN3CCOCC3)nc3ccccc3c12`, the growth is 68% in test [1]; 59.2% in test [2]; 104% in test [3]; 52% in test [4]; 27.3% in test [5]; 24.8% in test [6]. In addition, the growth in test [7] is 63.1%; in test [8], 43.1%; in test [9], 48.5%; in test [10], 21.9%; in test [11], 56%; in test [12], -11.7% (active). Besides, the growth in test [13] was 52.2%; in test [14] it was 28.9%; in test [15], 11.8%; in test [16], 66.9%; in [17], -7.24% (active); in test [18], 47.3%. In addition, the growth in test [19] was 79.8%; in [20], 5.59% (active).
For `CCCC(=O)Oc1ccc(/C(=C(\C)c2ccc(Cl)cc2)c2ccc(OCCN(CC)CC)cc2)cc1`, the growth in [1] is -33.4% (active); in test [2], 68.4%; in test [3], 24.1%; in test [4], -57.1% (active); in test [5], -83.9% (active); in [6] it was -13.1% (active). Besides, the growth in test [7] was -55% (active); in test [8], -51% (active); in test [9], -89.6% (active); in test [10], -84% (active); in test [11], -22.9% (active); in [12] it was -19.6% (active). In addition, the growth in [13] is -77.5% (active); in [14] it was -40.9% (active); in test [15], -79.5% (active); in test [16], -9.12% (active); in test [17], -75.9% (active); in [18], -77.9% (active). The growth in test [19] was -62.2% (active); in test [20], -71.8% (active).
On to `CN1C(=O)C2(NN=C(c3cccc4ccccc34)S2)c2ccccc21` (stereo not given), for which the growth in test [1] is 50.4%; in test [2] it was 46.1%; in [3], 44.4%; in test [4], 13.9%; in [5], 14.6%; in test [6], -1.68% (active). The growth in test [7] was 41.1%; in [8], 9.72% (active); in [9], 33.5%; in test [10] it was 23.5%; in [11] it was 50.3%; in test [12] it was 11.8%. Also, the growth in [13] was 63.5%; in test [14], 46%; in test [15] it was 79%; in test [16] it was 37.6%; in [17] it was 29.7%; in test [18], 49.1%. The growth is 50.6% in test [19] and 17.3% in test [20].
As to `O=c1nc(N2CCOCC2)oc2c(-c3cccc4ccccc34)cccc12`, the growth in test [1] was 89.3%; in [2] it was 66.6%; in test [3] it was 90.8%; in [4], 80.8%; in test [5] it was 110%; in [6] it was 60.1%. For the same compound, the growth is 82% in test [7]; 85.6% in [8]; 74.4% in test [9]; 103% in [10]; 97.7% in [11]; 90.1% in [12]. The growth is 75.2% in [13]; 93.5% in test [14]; 61.1% in [15]; 80.6% in test [16]; 89.2% in test [17]; 85% in test [18]. For the same compound, the growth in test [19] is 96.5%; in test [20], 93.2%.
`Nc1ncnc2c1c(-c1ccc(Oc3ccccc3)cc1)nn2C[C@H]1SSC[C@H]1O`: the growth is 19.3% in test [1]; -2.25% (active) in [2]; 13.4% in test [3]; 20.1% in test [4]; -43.6% (active) in test [5]; -4.52% (active) in test [6]. The growth in test [7] was -31.1% (active); in [8], -35.8% (active); in [9] it was 12.9%; in [10], -83.3% (active); in test [11], -22.6% (active); in test [12], -16.9% (active). Further, the growth was 13.9% in [13]; 9.82% (active) in test [14]; -4.66% (active) in [15]; 20.1% in test [16]; 20.7% in [17]; 10% in [18]. For the same compound, the values for the growth in test [19] and in [20] were 1.69% (active) and -66.7% (active), respectively.
As to `Cc1ccc(/C=C2/C(=O)Nc3cc(Cl)c(-c4csc(N)n4)cc32)cc1`, the growth was 75% in test [1]; 80.8% in test [2]; 81.4% in test [3]; 71.7% in [4]; 81.1% in test [5]; 79.4% in test [6]. The growth in test [7] was 33.7%; in test [8] it was 74.1%; in [9] it was 87.8%; in [10] it was 82.1%; in test [11] it was 87.5%; in [12], 9.97% (active). Further, the growth in test [13] is 80.4%; in test [14], 46.8%; in test [15], 76.4%; in test [16] it was 71.8%; in test [17], 70.8%; in [18], 81.6%. Further, the growth in [19] is 94.7%; in test [20] it was 52.9%.
For the compound `C/C(=N/O)c1ccc(NC(=O)Cn2nc(-c3ccc(Cl)cc3)nc2N)cc1`, the growth in test [1] was 92.7%; in test [2], 82.9%; in test [3], 92.4%; in [4] it was 88.8%; in test [5] it was 100%; in test [6], 99.2%. The growth in test [7] was 68.7%; in test [8], 79.3%; in test [9], 109%; in test [10], 101%; in test [11] it was 104%; in test [12], 99.3%. Moreover, the growth was 102% in test [13]; 82.7% in test [14]; 100% in test [15]; 89.2% in [16]; 107% in test [17]; 97.3% in [18]. Further, the growth is 73% in test [19] and 107% in test [20].
